DT40 TDP1 CPT – growth inhibition of DT40 Tdp1-/-;hTDP1 cells with camptothecin (screen for TDP1 inhibitors). chicken DT40 Tdp1-/-;hTDP1 cells + 20 nM CPT, ATP luminescence, 48 h. Potency, µM (highest dose often 46.2 µM), inactives show top-dose activity change, negative = growth inhibition, usual class: inhibitors. 420,000 tested, 12% active. AID 686979; also: % is scaled to controls: 0 for no effect and ±100 for the full control effect; nearly all actives have a fitted effect of over 55% in size
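Chicken DT40 Tdp1-/- cells complemented with human TDP1, 400 cells/well, exposed to compounds plus 20 nM camptothecin for at least 48 h at 37 C; viability read as ATP content by CellTiter-Glo luminescence.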
ATXN2 expr inh – inhibitors of ATXN2 expression; HEK-293 ATXN2-luciferase reporter, luminescence, 24 h; Potency, µM (series often up to 57 µM), for the others: at the highest dose activity change, negative = inhibition, usual class: inhibitors; 360,000 tested, 0.72% active; AID 1745845; also: % is scaled to controls: 0 for no effect and ±100 for the full control effect; nearly all actives have a fitted effect of over 55% in size
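qHTS (up to 57 uM final) was run with 24 h compound exposure of reporter cells at 37 °C. Each well was multiplexed: SteadyGlo luminescence measured ATXN2-luciferase expression after a fluorogenic Gly-Phe-AFC viability readout (25 uM final).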
S2 tox – reduces viability in counter-screen for ATXN expression inhibitors; Potency, µM (titrated, usually from 56.7 µM), usual class: cytotoxic; S2 cells (HEK-293 line with an ATXN2-luciferase reporter) viability, CellTiter-Fluor protease fluorescence, 24 h; 400,000 tested, 0.49% active; also: nearly all actives have a fitted effect of over 40% in size
DT40 TDP1 no CPT – qHTS for Inhibitors of human tyrosyl-DNA phosphodiesterase 1 (TDP1): qHTS in cells in absence of CPT; DT40 Tdp1-/- hTDP1 cells, no CPT, ATP luminescence, 48 h; Potency, µM (series often up to 46.2 µM), for the others: at the highest dose activity change, negative = growth inhibition, usual class: inhibitors; 420,000 tested, 15% active; AID 686978, 2013; also: % is scaled to controls: 0 for no effect and ±100 for the full control effect; nearly all actives have a fitted effect of over 55% in size
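Chicken DT40 Tdp1-/- cells stably complemented with human TDP1 were seeded at 400 cells/well with DMSO in place of 20 nM camptothecin. After compound pinning, cells grew at least 48 hr at 37 °C; viability read by CellTiter-Glo luminescence.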
HepG2 tox – HepG2 cytotoxicity, counter-screen for TGF-b inhibitors; 410,000 tested, 0.76% active; HepG2 CAGA-GFP viability, ATP luminescence, 18 h; Potency, µM (doses to about 46.1 µM), for the others: at the top dose activity change, negative = cytotoxicity, usual class: cytotoxic
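CellTiter-Glo luminescence gave cytotoxicity after 18 hours at 37 degrees C. The cells were HepG2 CAGA-GFP in 1% FBS DMEM, stimulated with 500 pg/mL TGF-beta after compound addition. %Activity was normalised to no-cell wells (complete cell-killing) and DMSO (no toxicity), and curves were fitted and classified.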
TGFb inhibitor – blocks TGF-b signaling; HepG2 CAGA-GFP TGF-b/SMAD3 reporter, GFP fluorescence, 18 h; TGF-beta stimulated, 500 pg/mL final; Potency, µM (doses to about 46.1 µM), for inactives: at the top dose activity, negative = inhibition, most hits filed as inhibitors; 410,000 tested, 1.2% active; AID 588855; also: % is scaled to controls: 0 for no effect and ±100 for the full control effect; nearly all actives have a fitted effect of over 65% in size
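Inhibition was scored as loss of TGF-beta-induced (500 pg/mL final, 18 hours, 37 degrees C) GFP in HEPG2 cells carrying a CAGA-GFP reporter, in DMEM with 1% FBS. Well GFP was summed per cell; Activity was normalised to unstimulated and stimulated DMSO wells, then concentration-response fitting.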
* marks the source's active call; other numbers are inactive results; i = inactive; ? = inconclusive; nt = no result given; [ ] = remark or other dose. A selection: hits, their analogues and other compounds. The true share with any hit is near 17%. Calls follow the shape of the dose curve; as a rule, active = well fitted curve in the direction sought with a large enough effect; inconclusive = small, poorly fitted or top-dose-only effect, or another doubt; inactive = no such curve, though single readings can be large; an effect the other way counts as inactive or inconclusive. Potency is read from the fitted curve at half-maximal effect.

SMILES	DT40 TDP1 CPT	ATXN2 expr inh	S2 tox	DT40 TDP1 no CPT	HepG2 tox	TGFb inhibitor
O=C(CCCCn1cnc2c(=S)nc[nH]c21)Nc1ccc(C(=O)O)c(O)c1	0.7%	-0.3%	i	-3.0%	8.4%	21.2%
CCOC(=O)N1CCN(C(=O)CSc2cc(C)nc3c(-c4ccccc4OC)c(C)nn23)CC1	23.1µM*	-9.3%	?	16.4µM*	-77.4%	?
C=CCOc1ccc2nc(NC(=O)OC)[nH]c2c1	0.651µM*	8.4%	?	0.82µM*	10.4%	-0.9%
CC1CCCN(CCOc2ccc(Br)cc2)C1 (configuration not stated)	3.3%	-6.8%	i	-20.4%	-19.6%	-0.2%
Cc1ccc(-n2ncc3c2CC(C)(C)CC3NC(=O)CCc2ccncc2)cc1 (configuration not stated)	?	1.9%	i	?	-43.8%	0.0%
O=C(CN1C(=O)NC2(CCCCC2)C1=O)Nc1ccc2[nH]c(=O)[nH]c2c1	-2.2%	nt	i	-11.3%	-14.4%	3.8%
CCN(CC)c1ccc(NC(=O)Cn2ncc3c(C)n(Cc4ccccc4F)c(C)c3c2=O)c(C)c1	?	-4.5%	i	20.6µM*	1.6%	-3.3%
CC(C)NC(=O)c1ccc(COc2cccc3ccccc23)o1	?	nt	i	18.4µM*	-34.2%	0.3%
Nc1nc(NCCCN2CCOCC2)nc(Nc2ccc(F)cc2)c1[N+](=O)[O-]	?	-26.2%	i	?	-19.1%	?
COc1cccc(C(NC(C)=O)c2nc(-c3ccccc3)cs2)c1 (configuration not stated)	?	5.6%	i	?	-8.4%	6.4%
COc1ccc(-c2[nH]c3ccccc3c2SCCN)cc1	?	-23.6%	i	?	-30.2%	-22.0%
C/C(=N\NC(=O)c1ccccc1C)c1cccc([N+](=O)[O-])c1	-7.5%	5.5%	i	-4.1%	-15.0%	-18.3%
Cc1cccc(NS(=O)(=O)c2ccc3c(c2)n(C)c(=O)n3C)c1C	23.1µM*	nt	nt	?	-34.1%	?
O=C(Nc1ccc(Cl)cc1F)C1CCN(S(=O)(=O)c2cccnc2)CC1	?	-8.6%	i	?	6.7%	-11.1%
Cc1ccc(-c2cc(=O)c3ccccc3[nH]2)cc1	16.4µM*	21.2%	i	9.2µM*	-5.1%	-2.3%
CC(Cc1cccnc1)NC(=O)c1cc(COc2ccc(F)cc2F)on1 (configuration not stated)	16.4µM*	3.1%	i	20.6µM*	-2.7%	11.7%
CCCn1c(=O)c2sccc2n2c(CCCC(=O)N3CCN(c4cccc(C)c4C)CC3)nnc12	20.6µM*	nt	nt	18.4µM*	-3.2%	?
CCOc1ccc(-c2nc(CCl)cs2)cc1OC	10.3µM*	16.3%	?	13µM*	4.1%	-19.8%
CCC(=O)Nc1ccc(NC(=O)c2cc3ccccc3o2)c(OC)c1	?	11.8%	i	10.3µM*	-7.4%	8.3%
COc1ccc(CN2CCOc3c(cc(-c4ccc(OC)nn4)cc3OC)C2)c(O)c1	-9.2%	nt	i	-12.3%	nt	nt
COc1ccccc1CNc1ncnc2sc(C(=O)N3CCN(C)CC3)c(C)c12	-7.5%[9.04 µM]	nt	i	-16.3%	nt	nt
CCOC(=O)N1CCC(=NNC(=O)Cn2ccc(C(F)(F)F)n2)CC1	-4.1%	10.7%	i	0.1%	-1.1%	?
CCCN(CCC)CCCNC(=O)c1ccc2c(Cl)c3c(nc2c1)CCC3	?	-29.7%	i	18.4µM*	-37.8%	-25.7%

Assay outcomes deposited in PubChem BioAssay by National Center for Advancing Translational Sciences (NCATS).
